Measurements taken from PubChem BioAssay (EPA / NIEHS).
Active and inactive are the calls of the source. Rule for the calls: active = hit-call score of the fitted dose curve at least 0.9, where 1 is the maximum; inactive = score below 0.9.

What was measured:
Settings in all cases: mRNA level, 48 h; actives raise or lower the signal
[1] = read-out: sulfotransferase 2A1 (SULT2A1), SULT2A1 (gene 6822); assay: LTEA_HepaRG_SULT2A1: Life Technologies and Expression Analysis (LTEA) Assay for sulfotransferase 2A1 (SULT2A1) using HepaRG (AID 2283531)
In short: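 HepaRG human liver cells, 48 h exposure in serum-free induction medium to 8 half-log concentrations topping at 100 µM (0.5% DMSO), duplicate wells. SULT2A1 mRNA measured by TaqMan qRT-PCR, normalized to ACTB/GAPDH/POLR2A; bidirectional fit against DMSO.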

[2] = read-out: Transforming Growth Factor (TGFA), TGFA (gene 7039); assay: LTEA_HepaRG_TGFA: Life Technologies and Expression Analysis (LTEA) Assay for Transforming Growth Factor (TGFA) using HepaRG (AID 2283532)
In short: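 Differentiated human HepaRG cells, plated 48 h then switched to serum-free induction medium, were exposed in duplicate for 48 h to 8-point half-log series from 100 uM in 0.5% DMSO. TGFA mRNA measured by qRT-PCR, normalized to ACTB/GAPDH/POLR2A, bidirectional fit versus DMSO.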

[3] = read-out: Transforming Growth Factor (TGFB1), TGFB1 (gene 7040); assay: LTEA_HepaRG_TGFB1: Life Technologies and Expression Analysis (LTEA) Assay for Transforming Growth Factor (TGFB1) Transporter using HepaRG (AID 2283533)
In short: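 Differentiated HepaRG cells exposed 48 hr in serum-free induction medium to eight half-log concentrations up to 100 uM (0.5% DMSO), duplicate; TGFB1 mRNA by TaqMan qRT-PCR normalised to ACTB, GAPDH, POLR2A; bidirectional fit against DMSO.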

TIMP1, TIMP1 (gene 7076) = assay: LTEA_HepaRG_TIMP1: Life Technologies and Expression Analysis (LTEA) Assay for TIMP1 using HepaRG (AID 2283534);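 note: TaqMan qRT-PCR signal normalized to ACTB GAPDH and POLR2A housekeeping genes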
In short: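 Differentiated HepaRG cells exposed 48 h in serum-free induction medium, duplicates, eight half-log concentrations from 100 uM in 0.5% DMSO. TIMP1 mRNA by qRT-PCR normalized to ACTB, GAPDH, POLR2A; bidirectional fitting against DMSO.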

[4] = read-out: Tumor necrosis factor receptor 1 (TNFRSF1A), TNFRSF1A (gene 7132); assay: LTEA_HepaRG_TNFRSF1A: Life Technologies and Expression Analysis (LTEA) Assay for Tumor necrosis factor receptor 1 (TNFRSF1A) using HepaRG (AID 2283535)
In short: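 Differentiated HepaRG cells in serum-free induction medium, exposed 48 h in duplicate to 8 half-log concentrations up to 100 uM in 0.5% DMSO. TNFRSF1A mRNA by Fluidigm TaqMan qRT-PCR, normalized to ACTB, GAPDH, POLR2A; bidirectional fit.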

[5] = read-out: Thyroid Hormone Responsive (THRSP), THRSP (gene 7069); assay: LTEA_HepaRG_THRSP: Life Technologies and Expression Analysis (LTEA) Assay for Thyroid Hormone Responsive (THRSP) using HepaRG (AID 2283536)
In short: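 Differentiated human HepaRG cells were exposed in duplicate for 48 h in serum-free induction medium to eight concentrations (top 100 uM, half-log steps, 0.5% DMSO). Expression was quantified by TaqMan qRT-PCR, normalized to ACTB, GAPDH and POLR2A, with bidirectional fitting against DMSO.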

[6] = read-out: Cellular tumor antigen p53 (Homo sapiens) (UniProt P04637); assay: LTEA_HepaRG_TP53: Life Technologies and Expression Analysis (LTEA) Assay for Tumor Protein P53 (TP53) using HepaRG (AID 2283537)
In short: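 Gain or loss of TP53 mRNA signal is scored relative to 0.5% DMSO after 48 h chemical treatment of HepaRG liver cells, tested in duplicate at eight half-log concentrations up to 100 uM.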

[7] = read-out: UDP glucuronosyltransferase (UGT1A1), UGT1A1 (gene 54658); assay: LTEA_HepaRG_UGT1A1: Life Technologies and Expression Analysis (LTEA) Assay for UDP glucuronosyltransferase (UGT1A1) using HepaRG (AID 2283538)
In short: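 HepaRG cells, 0.5% DMSO vehicle, 48 h exposure in serum-free induction medium to 8-point half-log series topping at 100 uM, in duplicate. UGT1A1 mRNA by Fluidigm qRT-PCR, normalized to ACTB/GAPDH/POLR2A; bidirectional fit versus DMSO.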

[8] = read-out: UDP glucuronosyltransferase (UGT1A6), UGT1A6 (gene 54578); assay: LTEA_HepaRG_UGT1A6: Life Technologies and Expression Analysis (LTEA) Assay for UDP glucuronosyltransferase (UGT1A6) using HepaRG (AID 2283539)
In short: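 Differentiated HepaRG cells, ~100,000/well, were exposed for 48 h in serum-free induction medium with 0.5% DMSO to 8-point half-log series topping at 100 uM, in duplicate. mRNA measured by Fluidigm TaqMan qRT-PCR, normalized to ACTB, GAPDH and POLR2A.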

[9] = read-out: X-box binding protein 1 (XBP1), XBP1 (gene 7494); assay: LTEA_HepaRG_XBP1: Life Technologies and Expression Analysis (LTEA) Assay for X-box binding protein 1 (XBP1) using HepaRG (AID 2283540)
In short: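 Differentiated human HepaRG cells in serum-free induction medium exposed 48 h in duplicate to eight half-log concentrations up to 100 uM in 0.5% DMSO. XBP1 mRNA measured by Fluidigm TaqMan qRT-PCR, normalized to ACTB, GAPDH, POLR2A; bidirectional fitting against DMSO.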

Measured: AC50

Chain of Cellular tumor antigen p53 (Homo sapiens) (P04637 whole entry, looked up): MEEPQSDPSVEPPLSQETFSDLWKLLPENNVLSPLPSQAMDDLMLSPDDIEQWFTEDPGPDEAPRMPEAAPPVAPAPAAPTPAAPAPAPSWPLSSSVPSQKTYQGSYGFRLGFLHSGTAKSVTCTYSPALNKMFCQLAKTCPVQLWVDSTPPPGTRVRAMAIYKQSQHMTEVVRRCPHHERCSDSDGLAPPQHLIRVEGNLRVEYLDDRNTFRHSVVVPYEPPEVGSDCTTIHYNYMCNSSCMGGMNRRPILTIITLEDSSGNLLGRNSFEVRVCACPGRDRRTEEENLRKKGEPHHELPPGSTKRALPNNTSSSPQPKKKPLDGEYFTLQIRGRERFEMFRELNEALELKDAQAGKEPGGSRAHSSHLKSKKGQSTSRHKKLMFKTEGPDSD

CCCCCCCCCCCCc1ccccc1
inactive: all assays above

Cc1ccc(N)cc1O
active: [5] 25.2 µM
inactive: all other assays above

CCCCCCCCO
inactive: all assays above

CC(=O)OCCC(C)C
inactive: all assays above

CCCCC(CC)COC(=O)c1ccc(C(=O)OCC(CC)CCCC)cc1 (stereo not drawn)
not listed: [2]
inactive: all other assays above

CC(C)CCCCCCOC(=O)c1ccc(C(=O)OCCCCCCC(C)C)c(C(=O)OCCCCCCC(C)C)c1
inactive: all assays above

O=C(O)CCN(C1(C(=O)NO)CCCC1)S(=O)(=O)c1ccc(Oc2ccc(F)cc2)cc1
inactive: all assays above

CCOC(=O)CC(CC(=O)OCC)(OC(C)=O)C(=O)OCC
inactive: all assays above

CCOc1cccc(-n2cc(C(=O)N3CCN(c4cc(C(=O)O)c5ccccc5c4)CC3)nc2-c2ccc(C)cc2)c1
inactive: TIMP1, TIMP1 (gene 7076)
active: [1] 35.7 µM | [2] 88.7 µM | [3] 83.7 µM | [4] 80.3 µM | [5] 26.3 µM | [6] 91.5 µM | [7] 75.9 µM | [8] 75.1 µM | [9] 88.1 µM

Cn1c(=O)c2c(ncn2C)n(C)c1=O
not listed: [2]
inactive: all other assays above
